Our source for the Potency and viability (% of DMSO) values is PubChem BioAssay (NCATS).

Molecules are shown by their SMILES. Records with an inconclusive call do not appear. The source made the active and inactive calls. The call rests on the fitted dose curve; in most records, active means well fitted cell-killing curve with a large enough effect; inconclusive means small, poorly fitted or top-dose-only effect, or effect the other way; inactive means no such curve, though single readings can be large or run the other way.
Potency means the concentration at half of the fitted maximal effect.

The first assay can be described thus: Quantitative High-Throughput drug screen in 47 multiple myeloma cell lines against the NCATS MIPE library collection: L363_DSMZ cell viability assay (AID 1918984). Further: nearly all actives have a fitted effect of over 40% in size. Particulars: L363 myeloma viability, CellTiter-Glo ATP luminescence, 48 h; series mostly up to 45.8 µM. In short, it runs like this: (§1)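 Plated at 500 cells per well, myeloma lines received MIPE 4.0 compounds by pin tool. Following 48 h culture at 37 °C, CellTiter-Glo luminescence gave viability relative to DMSO and media-only controls.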
For the compound `CS(=O)(=O)N(Cc1ccco1)CC(O)Cn1c2ccccc2c2ccccc21` (stereo not given), the Potency result was “inactive”.
Same read-out and setting: in the case of `O=C(OCC#CCSc1nnc(-c2cccc3ccccc23)o1)c1cc2ccccc2s1` it was “inactive”; in that of `COCCOc1nc(-c2ccc(Cl)c(Cl)c2)n(-c2ccc(NC(=O)CCl)cc2)n1`, 8.33 µM (active); in that of `NC(=O)c1cccc(-c2cc(Nc3ccc(OC(F)(F)F)cc3)ncn2)c1`, 8.33 µM (active).
`O=C(Nc1cccc(Br)c1)c1cccc(S(=O)(=O)N2CCCCCC2)c1`: the Potency was 13.2 µM (active).
Regarding `O=C1NC(=O)C(=Cc2ccc3nccnc3c2)S1`, the Potency is 0.115 µM (active).
For `CCCCCNC(=O)N1CCC(CN(Cc2ccc(Cl)cc2)Cc2ccc([N+](=O)[O-])s2)C1` (stereo not given), the Potency is 20.9 µM (active).
The same measure, in the same setting: the result for `O=c1cc(CN2CCOCC2)occ1OCCCCCSc1ccnc2cc(C(F)(F)F)ccc12` reads 16.6 µM (active); that for `NC1CCC(Nc2nc(Nc3ccc(C(=O)N4CCCCC4)cc3)c3ncn(-c4cccc(F)c4)c3n2)CC1` (stereo not given), “inactive”.
Regarding `COc1cccc2c1CCCC2CCCN1CCN(C2CCCCC2)CC1` (stereo not given), the Potency is 16.6 µM (active).
The same measure, in the same setting: in the case of `Cc1cc(OCCCc2c(C(=O)O)n(Cc3cccnc3)c3c(-c4c(COc5ccc(N6CCN([S+](C)(=O)[O-])CC6)cc5)nn(C)c4C)cccc23)cc(C)c1Cl` it was “inactive”; in that of `Cc1ccc(F)c(NC(=O)Nc2ccc(-c3cccc4[nH]nc(N)c34)cc2)c1`, 4.18 µM (active); in that of `COc1cc2c(cc1OC)CN(CCc1ccc(NC(=O)c3cc(OC)c(OC)cc3NC(=O)c3cnc4ccccc4c3)cc1)CC2`, “inactive”.
As for `CC(C)C(=O)Nc1ncc(-c2cc(C(F)F)nn2-c2c(Cl)cccc2Cl)s1`, the Potency is 8.33 µM (active).
On the same count and under the same terms, in the case of `CC(C)(C)COc1ccc(-n2cc(C(=O)O)cn2)cc1C#N` it was “inactive”.
For the compound `N#CC1(c2ccc(NC(=O)c3cccnc3NCc3ccncc3)cc2)CCCC1`, the Potency result is “inactive”.
For `NS(=O)(=O)c1ccc(NC2=CC(=O)c3ccccc3C2=O)cc1`, the Potency is 1.66 µM (active).
Regarding `Cc1c(O)cccc1C(=O)N[C@@H](CSc1ccccc1)[C@H](O)CN1C[C@H]2CCCC[C@@H]2C[C@@H]1C(=O)NC(C)(C)C`, the Potency is 20.9 µM (active).
On the same count and under the same terms, in the case of `Cc1cnc(C(=O)O)c[n+]1[O-]` it was “inactive”; in that of `O=C(O)[C@H]1O[C@H](Oc2cc3oc(-c4ccccc4)cc(=O)c3c(O)c2O)[C@H](O)[C@@H](O)[C@H]1O`, “inactive”; in that of `C=C1C(=O)OC2C=C(C)CCC=C(C)CCC12` (stereo not given), 29.6 µM (active).

Another assay is described as follows: Quantitative High-Throughput drug screen in 47 multiple myeloma cell lines against the NCATS MIPE library collection: KMS34_JCRB cell viability assay (AID 1918985). Further: nearly all actives have a fitted effect of over 40% in size. Particulars: KMS34 myeloma viability, CellTiter-Glo ATP luminescence, 48 h; series mostly up to 45.8 µM. The method, boiled down: as §1
(In general: Cellular ATP, detected with luciferase, serves as a proxy for viable cell number.)
On to `CS(=O)(=O)N(Cc1ccco1)CC(O)Cn1c2ccccc2c2ccccc21` (stereo not given), for which the Potency was 16.6 µM (active).
`COCCOc1nc(-c2ccc(Cl)c(Cl)c2)n(-c2ccc(NC(=O)CCl)cc2)n1`: the Potency was 18.7 µM (active).
Still for that read-out and setting: the result for `CC1(C)CCC(CN2CCN(c3ccc(C(=O)NS(=O)(=O)c4ccc(NCC5CCOCC5)c([N+](=O)[O-])c4)c(Oc4cnc5[nH]ccc5c4)c3)CC2)=C(c2ccc(Cl)cc2)C1` reads 16.6 µM (active); that for `CC(C)C(=O)Oc1ccc(CO)cc1[C@H](CCN(C(C)C)C(C)C)c1ccccc1`, 18.7 µM (active); that for `CCCCCNC(=O)N1CCC(CN(Cc2ccc(Cl)cc2)Cc2ccc([N+](=O)[O-])s2)C1` (stereo not given), 26.4 µM (active).
Consider `Cc1ccccc1C(C(=O)NC1CCCCC1)N(C(=O)Cn1ccnc1C)c1cccc(F)c1` (stereo not given), for which the Potency was 20.9 µM (active).
The same measure, in the same setting: the result for `COc1cccc2c1CCCC2CCCN1CCN(C2CCCCC2)CC1` (stereo not given) reads “inactive”.
Still for that read-out and setting: the result for `Cc1ccc(F)c(NC(=O)Nc2ccc(-c3cccc4[nH]nc(N)c34)cc2)c1` reads 26.4 µM (active); that for `COc1cc2c(cc1OC)CN(CCc1ccc(NC(=O)c3cc(OC)c(OC)cc3NC(=O)c3cnc4ccccc4c3)cc1)CC2`, “inactive”; that for `CC(C)(C)COc1ccc(-n2cc(C(=O)O)cn2)cc1C#N`, “inactive”.
On the same count and under the same terms, the result for `C[C@]12CCC3c4ccc(O)cc4CCC3C1CCC2=O` (stereo not given in full) reads 10.5 µM (active).
Regarding `N#CC1(c2ccc(NC(=O)c3cccnc3NCc3ccncc3)cc2)CCCC1`, the Potency result was “inactive”.
Turning to `CCOC1OC(=O)C[C@H]1NC(=O)[C@@H]1CCCN1C(=O)[C@@H](NC(=O)c1ccc(N)c(Cl)c1)C(C)(C)C` (stereo not given in full), the Potency entry is “inactive”.
`Cc1c(O)cccc1C(=O)N[C@@H](CSc1ccccc1)[C@H](O)CN1C[C@H]2CCCC[C@@H]2C[C@@H]1C(=O)NC(C)(C)C`: the Potency is 18.7 µM (active).
Still for that read-out and setting: the result for `Cc1cnc(C(=O)O)c[n+]1[O-]` reads 4.18 µM (active); that for `CC(C)(Cc1ccc2ccccc2c1)NC[C@@H](O)COc1cccc(Cl)c1C#N`, “inactive”; that for `C=C1C(=O)OC2C=C(C)CCC=C(C)CCC12` (stereo not given), 14.8 µM (active).

Another assay in a line: Quantitative High-Throughput drug screen in 47 multiple myeloma cell lines against the NCATS MIPE library collection: OCIMY7_PLB cell viability assay (AID 1918987). Further: nearly all actives have a fitted effect of over 65% in size. The note with it: OCI-MY7 myeloma viability, CellTiter-Glo ATP, 48 h; viability (% of DMSO): at 45.8 µM (top of the series). The method, boiled down: as §1
`CS(=O)(=O)N(Cc1ccco1)CC(O)Cn1c2ccccc2c2ccccc21` (stereo not given): the Potency was 13.2 µM (active).
Same read-out and setting: the result for `O=C(OCC#CCSc1nnc(-c2cccc3ccccc23)o1)c1cc2ccccc2s1` reads “inactive”; that for `COCCOc1nc(-c2ccc(Cl)c(Cl)c2)n(-c2ccc(NC(=O)CCl)cc2)n1`, 16.6 µM (active).
The same measure, in the same setting: in the case of `NC(=O)c1cccc(-c2cc(Nc3ccc(OC(F)(F)F)cc3)ncn2)c1` it was 13.2 µM (active); in that of `CNC(=O)c1ccccc1Sc1ccc2c(C=Cc3ccccn3)n[nH]c2c1`, 2.64 µM (active).
Same read-out and setting: the result for `CCCCCNC(=O)N1CCC(CN(Cc2ccc(Cl)cc2)Cc2ccc([N+](=O)[O-])s2)C1` (stereo not given) reads 16.6 µM (active); that for `O=c1cc(CN2CCOCC2)occ1OCCCCCSc1ccnc2cc(C(F)(F)F)ccc12`, 11.8 µM (active); that for `COc1cccc2c1CCCC2CCCN1CCN(C2CCCCC2)CC1` (stereo not given), 13.2 µM (active).
As to `CN[C@@H](C)C(=O)N[C@H]1CN(C(=O)CC(C)C)CC[C@H]2CC[C@@H](C(=O)NC(c3ccccc3)c3ccccc3)N2C1=O`, the Potency was 10.5 µM (active).
The same measure, in the same setting: in the case of `Cc1ccc(F)c(NC(=O)Nc2ccc(-c3cccc4[nH]nc(N)c34)cc2)c1` it was 4.69 µM (active).
Turning to `CCOC1OC(=O)C[C@H]1NC(=O)[C@@H]1CCCN1C(=O)[C@@H](NC(=O)c1ccc(N)c(Cl)c1)C(C)(C)C` (stereo not given in full), the viability (% of DMSO) was 164% (active).
With `NS(=O)(=O)c1ccc(NC2=CC(=O)c3ccccc3C2=O)cc1`, the Potency was 2.09 µM (active).
Still for that read-out and setting: in the case of `Cc1c(O)cccc1C(=O)N[C@@H](CSc1ccccc1)[C@H](O)CN1C[C@H]2CCCC[C@@H]2C[C@@H]1C(=O)NC(C)(C)C` it was 14.8 µM (active); in that of `CC(=O)O[C@]1(C(C)=O)CC[C@@H]2[C@@H]3C[C@H](C)C4=CC(=O)CC[C@]4(C)[C@H]3CC[C@@]21C`, 23.5 µM (active); in that of `Cc1c(NC(=O)c2ccc(C(C)(C)C)cc2)cccc1-c1cn(C)c(=O)c(Nc2ccc(C(=O)N3CCOCC3)cc2)n1`, 8.33 µM (active).
On to `O=C(NC1CCOCC1)c1ccc(-c2cc(-c3cn[nH]c3-c3ccccn3)ccn2)cc1`, for which the Potency result was “inactive”.
Still for that read-out and setting: the result for `C=C1C(=O)OC2C=C(C)CCC=C(C)CCC12` (stereo not given) reads 4.69 µM (active).
